The results in this text go back to PubChem BioAssay AID1159554 (Broad Institute, 2015).

Structures are written as SMILES. In all, about 94,000 compounds went through this assay and about 2,100 (2.2%) were called active. This is one part of a sample in which actives are shown more often than they occur. Values without a mark were called inactive. Rule as the data show it: active = activity change below about -80%; inconclusive = no clear call, values can overlap the other calls; inactive = above that.

The nature of this assay: Dd2 malaria parasite growth inhibition – SYBR Green fluorescence, single dose replicates, primary screen (AID 1159554). The note with it: P. falciparum Dd2 growth, 72 h, at 10 µM, hits give low values.
With `CCCN1C[C@H](C)[C@H](OC)CN(C)C(=O)c2cc(NC(=O)NC3CCCC3)ccc2OC[C@H]1C`, the activity change is 20%.
The figure for `CCNC(=O)C[C@@H]1CC[C@@H]2[C@@H](COc3ccc(NC(=O)c4cccc(C(F)(F)F)c4)cc3C(=O)N2C)O1` is -22.5%.
In the case of `CCCNC(=O)N(C)C[C@H]1Oc2ncc(-c3ccc(F)cc3)cc2C(=O)N([C@H](C)CO)C[C@H]1C` it was 0.175%; in that of `CC(C)(C)[S@](=O)N1Cc2cc(C(=O)N3CCCCC3)nc(-c3cccc(Br)c3)c2[C@@H]1CCO`, -2.81%; in that of `COc1ccc(C#Cc2cnc3c(c2)C(=O)N([C@H](C)CO)C[C@@H](C)[C@@H](CN(C)C(=O)CN(C)C)O3)cc1`, -58.5%.
On to `CCCN1C[C@H](C)[C@@H](OC)CN(C)C(=O)c2ccc(NC(=O)c3cnccn3)cc2OC[C@H]1C`, for which the activity change was 13.8%.
The figure for `COc1cccc(C#Cc2cnc3c(c2)C(=O)N([C@H](C)CO)C[C@@H](C)[C@@H](CN(C)C(=O)C2CCC2)O3)c1` is -84.4% (active).
The figure for `C[C@@H]1CCCCO[C@H](CN(C)C(=O)Nc2cccc3ccccc23)[C@H](C)CN([C@@H](C)CO)C(=O)c2cc(NC(=O)CCCN(C)C)ccc2O1` is 0.619%; for `COc1ccc2c3c([nH]c2c1)[C@H](CO)N(C(=O)C1CCC1)CC31CCN(Cc2cccc(F)c2)CC1` it is -43.8%; for `O=C(C1CCCC1)N1[C@H](CO)[C@@H](c2ccccc2)C12CN(CCC(F)(F)F)C2` it is -46.4%.
As to `O=C(Cc1ccccc1)N1C[C@@H]2[C@H](c3ccccc31)[C@@H](CO)N2C(=O)C1CC1`, the activity change is -0.357%.
The figure for `O=C(C1CCCCC1)N1CC2(C1)[C@H](c1ccccc1)[C@@H](CO)N2Cc1cncnc1` is 32.5%; for `O=C(NC[C@@H]1[C@H](c2ccccc2)[C@H](CO)N1CC1CCCC1)c1cccnc1` it is -5.05%.
In the case of `C[C@@H]1CN([C@@H](C)CO)C(=O)c2cc(NS(=O)(=O)c3cccs3)ccc2O[C@@H](C)CCCCO[C@@H]1CN(C)C(=O)NC1CCCCC1`, the activity change was -14%.
Consider `C/C=C/c1ccccc1[C@H]1[C@@H](C#N)N(c2nc(CC)cs2)[C@@H]1CO`, for which the activity change is -82.9% (active).
With `COc1ccc2c3c(n(C)c2c1)[C@H](CO)N(Cc1cccnc1)CC31CCN(Cc2cccnc2)CC1`, the activity change was -77.6%.
In the case of `Cc1noc(C)c1NC(=O)Nc1ccc2c(c1)CC(=O)N([C@@H](C)CO)C[C@@H](C)[C@H](CN(C)Cc1ccc(Oc3ccccc3)cc1)O2` it was -81.8% (active); in that of `C[C@@H]1CN([C@H](C)CO)S(=O)(=O)c2ccc(C#CC3CC3)cc2O[C@H]1CN(C)Cc1ccccc1F`, -16.8%; in that of `C[C@@H]1CN([C@@H](C)CO)C(=O)c2cc(NC(=O)Nc3cccc4ccccc34)ccc2O[C@@H](C)CCCCO[C@@H]1CN(C)S(=O)(=O)c1ccc(Cl)cc1`, -85.2% (active).
In the case of `C[C@@H]1CN([C@@H](C)CO)C(=O)c2cccc(NS(=O)(=O)c3cccs3)c2O[C@H]1CN(C)Cc1ccncc1` it was 28.4%; in that of `O=C(C[C@H]1CC[C@H]2[C@@H](COC[C@@H](O)CN2CC2CCOCC2)O1)NCc1ccc(Cl)cc1`, -4.66%.
On to `C[C@@H]1CCCCO[C@@H](CN(C)Cc2ccc3c(c2)OCO3)[C@@H](C)CN([C@@H](C)CO)C(=O)c2cc(NC(=O)Nc3ccccc3)ccc2O1`, for which the activity change is -36.8%.
In the case of `Cc1noc(C)c1S(=O)(=O)Nc1ccc2c(c1)C(=O)N([C@@H](C)CO)C[C@@H](C)[C@H](CN(C)C(=O)Nc1cccc3ccccc13)OCCCC[C@H](C)O2` it was -39%.
In the case of `CCC(=O)N1CC2(CN(Cc3ccc(Cl)cc3)C2)c2c([nH]c3cc(OC)ccc23)[C@@H]1CO` it was -23%; in that of `COCC(=O)Nc1ccc2c(c1)OC[C@H](C)N(Cc1ccccc1)C[C@H](C)[C@@H](OC)CN(C)C2=O`, -12.2%; in that of `COc1cccc(C#Cc2ccc3c(c2)[C@H]2[C@H](CCN2C(=O)CC2CC2)[C@H](CO)N3)c1`, -67.1%.
In the case of `COc1ccc(NC(=O)Nc2ccc3c(c2)C(=O)N([C@H](C)CO)C[C@@H](C)[C@H](CN(C)Cc2ccc(Cl)c(Cl)c2)OCCCC[C@@H](C)O3)cc1` it was -83.8% (active); in that of `O=C(c1cccc(F)c1)N1C[C@H]2[C@@H](c3ccccc31)[C@@H](CO)N2C(=O)Cc1ccccc1`, 0.269%.
Turning to `C[C@H]1CN([C@@H](C)CO)C(=O)c2cccc(NC(=O)c3ccc(-c4nccs4)cc3)c2O[C@H]1CN(C)Cc1ccc(C(=O)O)cc1`, the activity change is 24%.
In the case of `C[C@@H]1CCCCO[C@H](CN(C)C(=O)Nc2ccc(C(F)(F)F)cc2)[C@@H](C)CN([C@@H](C)CO)C(=O)c2cc(NC(=O)Nc3cccc4ccccc34)ccc2O1` it was -88.3% (active); in that of `C[C@@H]1CCCCO[C@H](CN(C)C(=O)CCC(F)(F)F)[C@H](C)CN([C@@H](C)CO)C(=O)c2cc(NC(=O)CCCCCC(=O)Nc3ccccc3N)ccc2O1`, -41%; in that of `C[C@H]1CN([C@@H](C)CO)C(=O)Cc2cc(NS(=O)(=O)c3ccccc3)ccc2O[C@@H]1CN(C)Cc1ccc(C(=O)Nc2ccccc2N)cc1`, -81.4% (active).
In the case of `C[C@H]1CN([C@@H](C)CO)C(=O)Cc2cc(NC(=O)Nc3cccc4ccccc34)ccc2O[C@H]1CN(C)CC1CC1` it was -71.1%.
Regarding `CN1CCN(C(=O)C[C@H]2CC[C@H]3[C@@H](COc4ccc(NC(=O)C5CCC5)cc4C(=O)N3C)O2)CC1`, the activity change was -19.8%.
The figure for `COc1ccc2c3c([nH]c2c1)[C@@H](CO)N(C(=O)CN1CCOCC1)CC31CCN(C)CC1` is 27%.
Consider `Cc1ccc(S(=O)(=O)N(C)C[C@H]2OCCCC[C@@H](C)Oc3ccc(NC(=O)Nc4ccc(F)cc4)cc3C(=O)N([C@@H](C)CO)C[C@H]2C)cc1`, for which the activity change was -68.1%.
As to `COc1ccc2c3c([nH]c2c1)[C@H](CO)N(C(=O)Nc1ccc(F)cc1)CC31CCN(C(=O)Nc2c(C)noc2C)CC1`, the activity change is -35.3%.
Turning to `COCC(=O)N1CCC2(CC1)CN(C(=O)Nc1ccccc1F)[C@@H](CO)c1c2c2ccc(OC)cc2n1C`, the activity change was -32.4%.
In the case of `COCC(=O)Nc1ccc2c(c1)OC[C@H](C)N(C)C[C@H](C)[C@@H](OC)CN(C)C2=O` it was 26.8%; in that of `C[C@@H]1CN([C@@H](C)CO)C(=O)c2cc(NC(=O)Cc3ccccc3)ccc2O[C@@H](C)CCCCO[C@H]1CN(C)C(=O)Nc1cccc2ccccc12`, -86.1% (active).
The figure for `CO[C@@H]1CN(C)C(=O)c2ccc(NC(=O)Nc3cc(Cl)cc(Cl)c3)cc2OC[C@H](C)NC[C@H]1C` is -84.1% (active).
